Compound activity: PubChem BioAssay, Corson Lab, School of Medicine, Indiana University
FECH inh: inhibitors of human ferrochelatase, primary screen, biochemical, purified FECH, Ni-mesoporphyrin absorbance | Ni-mesoporphyrin absorbance 550 nm | calls only at 10 µM (by protocol) | 3.3% of 20,000 active;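 active = enzyme reaction rate more than 3 SD below the solvent-only control wells on the same plate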;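 also: lower slope than DMSO wells means FECH inhibition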
Target sequence (P22830 whole entry, looked up): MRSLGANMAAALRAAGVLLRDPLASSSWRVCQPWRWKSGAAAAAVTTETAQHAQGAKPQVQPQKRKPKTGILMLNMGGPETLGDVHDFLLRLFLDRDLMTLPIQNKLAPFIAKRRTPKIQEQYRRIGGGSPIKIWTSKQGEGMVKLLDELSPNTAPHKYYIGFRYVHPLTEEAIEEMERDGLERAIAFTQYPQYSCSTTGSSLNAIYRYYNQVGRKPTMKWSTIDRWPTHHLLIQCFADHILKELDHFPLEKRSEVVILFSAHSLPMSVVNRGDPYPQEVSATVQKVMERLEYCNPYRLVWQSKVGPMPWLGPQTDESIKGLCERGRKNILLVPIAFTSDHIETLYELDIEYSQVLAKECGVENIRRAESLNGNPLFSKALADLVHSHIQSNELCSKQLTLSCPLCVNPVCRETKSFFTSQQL
* marks the source's active call; other numbers are inactive results; i = inactive; + = active, no number. This is one part of a sample in which hits are shown more often than they occur.

SMILES | FECH inh
O=C1CC2(CCN(CCc3ccccc3)CC2)CN1 | +
Cc1oc(-c2cccc(Cl)c2)nc1CSc1nc(-c2cccnc2)cc(=O)[nH]1 | i
COCCCC1CCCN(C(=O)c2cccc(CC3CCNCC3)c2)C1 (stereo not given) | i
COc1cccc(-c2cc(N3CCN(S(=O)(=O)c4c(C)noc4C)CC3)ncn2)c1 | +
CCN1C(SCC(=O)Nc2ccc(F)c(Cl)c2)=NS(=O)(=O)c2ccccc21 | +
Cn1c(=O)n(CCOc2ccccc2)c(=O)c2cnc(-c3ccc(Cl)cc3)nc21 | i
Cc1ccccc1CNC(=O)c1cccn1-c1nnc(N2CCCCC2)s1 | i
CCCC(=O)Nc1nc2n(n1)C(c1ccc(Cl)cc1)C=C(c1ccc(C)cc1)N2 (stereo not given) | +
Cc1cc(C)c(NC(=O)CN2CCN(Cc3ccccc3C)S2(=O)=O)c(C)c1 | i
CCN1C(SCC(=O)Nc2c(C)cc(C)cc2C)=NS(=O)(=O)c2ccccc21 | +
COc1ccccc1CN1C(=O)O[C@@H]2CN(C(=O)c3ccc(=O)[nH]c3)C[C@@H]21 | i
Cc1ccc(C(=O)N2CCNC(=O)C2Cc2ccccc2)c(F)c1F (stereo not given) | i
COC(=O)CC1=CC(=O)N(CC(=O)Nc2cccc(C(F)(F)F)c2)c2ccccc2N1 | i
CCCCOc1ccc(C(=O)Nc2ccc(Nc3nc(C)cc(Nc4ccc(OC)cc4)n3)cc2)cc1 | i
Cc1ccc(NCc2nc3nc4c(c(=O)n3[nH]2)CCC4)cc1Cl | +
O=C(CNS(=O)(=O)c1cccs1)N1CCC1c1ccc(F)cc1 (stereo not given) | i
COc1ccc(CNc2nc3nc(CNc4ccc(C)cc4C)cc(=O)n3[nH]2)cc1 | +
Cc1ccc(C(=O)Nc2nc3n(n2)C(c2ccc(Cl)cc2)C=C(c2ccc(C)cc2)N3)cc1 (stereo not given) | +
Cc1ccc(C)c(NC(=O)CN2CCCN(Cc3cccc(F)c3)S2(=O)=O)c1 | i
CC(C)(C)c1ccc(S(=O)(=O)NCCn2c(C(F)(F)F)nc3cccnc32)cc1 | i
Cc1cccc2[nH]c(C3CCCN(Cc4nc(-c5ccco5)no4)C3)nc12 (stereo not given) | i
Cc1ccc(N2C(=O)CCS2(=O)=O)cc1S(=O)(=O)N1CCN(c2ccccn2)CC1 | i
O=C(Nc1nc2n(n1)C(c1ccc(F)cc1)C=C(c1ccc(Cl)cc1)N2)c1ccccc1 (stereo not given) | i
O=C(NCCc1ccccc1)c1cccn1-c1nnc(N2CCCCC2)s1 | +
CCOc1ccccc1NCc1cc(=O)n2[nH]c(NCc3ccccc3Cl)nc2n1 | +
SMILES | FECH inh
CCCc1c(C)nc2ncnn2c1Sc1ccccc1NC(=O)c1ccccc1 | +
CC1CCN(C(=O)c2[nH]cnc2C(=O)NCc2ccccc2)CC1 | i
Cc1cc(N(C)C)nc(N2CCN(S(=O)(=O)c3ccc(C)c(C)c3)CC2)n1 | i
COc1ccc(S(=O)(=O)NCc2cnn3ccccc23)c(OC)c1 | i
Cc1ccccc1NS(=O)(=O)c1ccc(N2C(=O)CCS2(=O)=O)cc1 | i
O=C(CN1CCN(Cc2ccc(F)cc2)S1(=O)=O)Nc1cccc(F)c1 | i
COc1ccc(CNc2nc3nc(CNc4cccc(C)c4)cc(=O)n3[nH]2)cc1 | i
Clc1cnn(CCc2nn3c(Cc4ccccc4)nnc3s2)c1 | i
O=C(NCCN1CCCc2ccccc21)C1CCCN1c1nnc(N2CCCC2=O)s1 (stereo not given) | i
CCCc1cc(Sc2ccc(NC(=O)c3cccc(OC)c3)cc2)n2ncnc2n1 | +
CCS(=O)(=O)N1CCN(c2cc(-c3ccc(C)cc3)ncn2)CC1 | i
CSc1cccc(NC(=O)CN2CCN(Cc3ccccc3C)S2(=O)=O)c1 | +
CCC(=O)Nc1ccccc1-c1nnc(SCC(=O)Nc2ccc(Cl)c(Cl)c2)[nH]c1=O | i
CC(=O)NCCc1cn(-c2ccc(-c3ncc(C)cn3)cc2)cn1 | i
CN(CCO)c1nc(Nc2ccccc2)c2cnn(-c3ccccc3)c2n1 | i
CCc1c(C)nc2ncnn2c1Sc1ccc(NC(=O)c2cccs2)cc1 | i
CCOCC(=O)Nc1cc(C)nn1-c1ncnc2c1cnn2-c1ccc(C)cc1C | i
COc1cccc(OCC(=O)Nc2cc(N3CCCS3(=O)=O)ccc2C)c1 | i
CC(=O)Nc1ccc(S(=O)(=O)NCCn2c(-c3ccccc3)nc3cccnc32)cc1 | i
CN(C(=O)c1ccc(NCc2ccncc2)cc1)C1Cc2ccccc2C1 | i
CCc1ccc(-c2c(-c3ccccc3)ncn2C(C)c2cnn(C)c2)nc1 (stereo not given) | i
CN(Cc1cccc(C(=O)Nc2c(F)cccc2F)c1)Cc1cnn(C)c1 | i
Cc1c(NCc2ccccn2)cccc1C(=O)Nc1cnc2n1CCCC2 | i
COc1cccc(CN(c2nc3nc(C)c(Cl)c(C)n3n2)S(=O)(=O)c2ccc(C)cc2)c1 | i
Cc1ccc(CNC(=O)c2[nH]cnc2C(=O)NC2CCCCC2)o1 | i
CCOc1ccc(N(Cc2nc3nc(C)cc(C)n3n2)C(=O)c2cccc(C)c2)cc1 | i
